In all, about 33,000 sequences were measured (“e-score”: median about -0.05, highest 2% from about 0.38 on). The entries come from a sample that favours the highest values as a whole.

The results in this text go back to paper PMC10668032, “Altered binding affinity of SIX1-Q177R correlates with enhanced WNT5A and WNT pathway effector expression in Wilms tumor”.

This experiment concerns the target T1, SIX1-Q177R homeodomain (human, UniProt Q15475 108-198, Q177R).
T1 sequence: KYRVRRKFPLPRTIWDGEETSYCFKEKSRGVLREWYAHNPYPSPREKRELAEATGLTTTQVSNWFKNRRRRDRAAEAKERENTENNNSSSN
Put plainly: universal protein binding microarray; Universal all-10-mer PBM (8x60K, AMADID 030236), 300 nM GST-tagged protein, Alexa Fluor 488 anti-GST; buffer, salt, pH and temperature not stated (as in Berger); high values mean tight binding. Particulars: protein: ivt; tags: N-terminal GST; dsDNA, one strand shown. The method, boiled down:
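GST-tagged homeodomains were made by in vitro transcription/translation and quantified by anti-GST western blot against a recombinant GST standard curve. They were applied in duplicate at 300 nM final concentration to universal 'all 10-mer' protein binding microarrays (8×60K format). Binding was quantified as 8-mer E-scores with the Universal PBM Analysis Suite.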
As to ACCACCCT, the binding signal was 0.183 ± 0.0205 E-score.

Turning to CTCCCGAC, the binding signal came to 0.1532 ± 0.000212 E-score.

CCAGGATA: the binding signal is 0.2169 ± 0.00146 E-score.

As for CACCGGGA, the binding signal was determined as 0.176 ± 0.00643 E-score.

Take AACGTACA: the binding signal was 0.185 ± 0.0191 E-score.

In the case of GACACACA, the binding signal amounted to 0.334 ± 0.044 E-score.

Regarding GCAGGGTA, the binding signal was determined as 0.162 ± 0.00253 E-score.

In the case of CGAGTGGA, the binding signal amounted to 0.166 ± 0.0322 E-score.

As for CGCGTGTA, the binding signal was found to be 0.43 ± 0.00692 E-score.

With GTGTCGTA, the binding signal is 0.45 ± 0.0119 E-score.

For CACCAGCA, the binding signal is 0.341 ± 0.0362 E-score.

As to ACACGCCA, the binding signal was determined as 0.381 ± 0.0176 E-score.

As for ACCTCGGG, the binding signal was 0.273 ± 0.0151 E-score.

Turning to CACACTCG, the binding signal came to 0.3527 ± 0.00165 E-score.

As to ACACTAAG, the binding signal was 0.337 ± 0.0137 E-score.

Turning to GGGATCCC, the binding signal is 0.31 ± 0.0322 E-score.

Regarding CGGCACCA, the binding signal was 0.181 ± 0.0154 E-score.

As for GGGGATAC, the binding signal amounted to 0.254 ± 0.0111 E-score.

For ACACTTAC, the binding signal came to 0.378 ± 0.013 E-score.

For AGTGTCCA, the binding signal stood at 0.348 ± 0.00804 E-score.

Take ACACTGTC: the binding signal was determined as 0.336 ± 0.0232 E-score.

On to CCGTGTCC, for which the binding signal is 0.408 ± 0.0236 E-score.

Take AGTGTAGC: the binding signal came to 0.3944 ± 0.000672 E-score.

With AACACCGG, the binding signal worked out at 0.4831 ± 0.000693 E-score.

In the case of ATACTACA, the binding signal amounted to 0.257 ± 0.011 E-score.

GTGCTCTA: the binding signal is 0.221 ± 0.0342 E-score.

Consider GATTAACA, for which the binding signal came to 0.162 ± 0.0238 E-score.

As to ACGGACAC, the binding signal was found to be 0.41 ± 0.0174 E-score.

Consider CACATTTC, for which the binding signal amounted to 0.186 ± 0.0176 E-score.

Take AGAACACG: the binding signal came out at 0.356 ± 0.0118 E-score.

With AACACGCT, the binding signal was found to be 0.379 ± 0.00919 E-score.

In the case of CACGAACA, the binding signal is 0.25 ± 0.0125 E-score.

For the sequence ACCCCGGG, the binding signal worked out at 0.302 ± 0.0198 E-score.

ACACGTCT: the binding signal is 0.344 ± 0.0192 E-score.

With ATAGCACG, the binding signal was found to be 0.157 ± 0.0235 E-score.

As for TACACCCA, the binding signal worked out at 0.4707 ± 0.00252 E-score.

As to ACCCCGCC, the binding signal turned out to be 0.271 ± 0.018 E-score.

In the case of CACGGGAC, the binding signal was determined as 0.163 ± 0.0415 E-score.

Consider ACCCGGCT, for which the binding signal turned out to be 0.202 ± 0.0126 E-score.

With CAGGGTAC, the binding signal worked out at 0.162 ± 0.0178 E-score.

For CCACACCC, the binding signal was 0.393 ± 0.0374 E-score.

For AACTGTGT, the binding signal was found to be 0.159 ± 0.066 E-score.

For the sequence CACTAGCG, the binding signal was found to be 0.188 ± 0.0248 E-score.

As for TAACACAA, the binding signal is 0.216 ± 0.0241 E-score.

For ACCCCCTG, the binding signal was found to be 0.328 ± 0.0317 E-score.

As to AAGTGTCC, the binding signal turned out to be 0.332 ± 0.00652 E-score.

Take ACACCAAA: the binding signal is 0.4659 ± 0.00317 E-score.

Consider ACACTCGA, for which the binding signal amounted to 0.358 ± 0.0137 E-score.

Take ACCGAATG: the binding signal stood at 0.173 ± 0.0343 E-score.

As to CACTCCAG, the binding signal came out at 0.225 ± 0.00445 E-score.

Take CCTTACAC: the binding signal turned out to be 0.439 ± 0.0105 E-score.

Turning to GACACTTA, the binding signal amounted to 0.383 ± 0.00709 E-score.

Regarding CACTTCAC, the binding signal is 0.154 ± 0.0408 E-score.

In the case of CCGACCGG, the binding signal was found to be 0.172 ± 0.0141 E-score.

For ACCACCCC, the binding signal amounted to 0.249 ± 0.0234 E-score.

Consider CACCGCGG, for which the binding signal was determined as 0.3509 ± 0.00344 E-score.

As to GGTGACAC, the binding signal came out at 0.4718 ± 0.00406 E-score.

Regarding TACCAACA, the binding signal amounted to 0.167 ± 0.0345 E-score.

For CCGGGGAA, the binding signal turned out to be 0.18 ± 0.0043 E-score.

As for ACGTGTGA, the binding signal was found to be 0.293 ± 0.00636 E-score.

On to CGGTGTAA, for which the binding signal is 0.481 ± 0.0071 E-score.

As for CACCGGCC, the binding signal stood at 0.251 ± 0.0167 E-score.

Regarding CACCCCAG, the binding signal is 0.36 ± 0.0234 E-score.

As for AAGGGAGT, the binding signal is 0.181 ± 0.0594 E-score.

In the case of AGGGTGCG, the binding signal was found to be 0.226 ± 0.0208 E-score.

For the sequence ACAGAGGT, the binding signal was 0.156 ± 0.00829 E-score.

As to CGGTGACA, the binding signal is 0.248 ± 0.0377 E-score.

Turning to GAGGTACA, the binding signal was 0.252 ± 0.0061 E-score.

For the sequence CCGGGTAC, the binding signal stood at 0.294 ± 0.0102 E-score.

For the sequence CACCATGC, the binding signal is 0.297 ± 0.00858 E-score.

Take CTACTCCC: the binding signal was determined as 0.228 ± 0.0226 E-score.

In the case of ATCGTGTG, the binding signal is 0.229 ± 0.0199 E-score.

Regarding ACCATGGG, the binding signal stood at 0.162 ± 0.0492 E-score.

Take GACACGAC: the binding signal came out at 0.436 ± 0.00629 E-score.

As for TACGTACA, the binding signal was 0.18 ± 0.0207 E-score.

In the case of CCCCCGAG, the binding signal was found to be 0.188 ± 0.0196 E-score.

In the case of GTGTACAA, the binding signal worked out at 0.4291 ± 0.00333 E-score.

As to CTGCCCGC, the binding signal is 0.163 ± 0.0123 E-score.

With ACACGCAC, the binding signal was 0.4052 ± 0.00394 E-score.

As for AGTGTTTA, the binding signal stood at 0.296 ± 0.0461 E-score.

On to ATACCGAC, for which the binding signal is 0.173 ± 0.0172 E-score.

In the case of ATACCCCC, the binding signal amounted to 0.364 ± 0.0151 E-score.

On to CCGGGCGA, for which the binding signal turned out to be 0.151 ± 0.0223 E-score.

As to GCACGGTA, the binding signal was 0.165 ± 0.0341 E-score.

For TCGCACCA, the binding signal came out at 0.177 ± 0.0487 E-score.

GCCGACAC: the binding signal worked out at 0.422 ± 0.0235 E-score.

For the sequence GGGTACTA, the binding signal turned out to be 0.224 ± 0.00292 E-score.

With CTCTTACA, the binding signal was 0.183 ± 0.018 E-score.
